Test results from PubChem BioAssay (EPA / NIEHS).
Results filed as inconclusive are left out. The source made the active and inactive calls. The calls were made as follows, unless noted: active = hit-call score of the fitted dose curve at least 0.9, where 1 is the maximum; inconclusive = response in the unintended direction; inactive = score below 0.9.

Legend:
[1] = TOX21_p53_BLA_p2_viability: Viability Assessment in the Tox21 HCT-116 p53 Agonism Beta-lactamase Assay, Phase 2 (AID 2283591);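 also: actives lower the ATP signal meaning cytotoxicity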
How it was run: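 Cytotoxicity readout: CellTiter-Glo ATP luminescence, 30 min at room temperature, after the beta-lactamase read. Cells were HCT116 exposed 16 h at 37C to compounds pin-transferred at 217-fold dilution from DMSO stocks.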

[2] = molecular target: Cellular tumor antigen p53 (Homo sapiens) (UniProt P04637); assay: TOX21_p53_BLA_p2_ratio: Tox21 HCT-116 p53 Agonism Beta-lactamase Assay, Ratio, Phase 2 (AID 2283592)
Chain of Cellular tumor antigen p53 (Homo sapiens) (P04637 whole entry, looked up): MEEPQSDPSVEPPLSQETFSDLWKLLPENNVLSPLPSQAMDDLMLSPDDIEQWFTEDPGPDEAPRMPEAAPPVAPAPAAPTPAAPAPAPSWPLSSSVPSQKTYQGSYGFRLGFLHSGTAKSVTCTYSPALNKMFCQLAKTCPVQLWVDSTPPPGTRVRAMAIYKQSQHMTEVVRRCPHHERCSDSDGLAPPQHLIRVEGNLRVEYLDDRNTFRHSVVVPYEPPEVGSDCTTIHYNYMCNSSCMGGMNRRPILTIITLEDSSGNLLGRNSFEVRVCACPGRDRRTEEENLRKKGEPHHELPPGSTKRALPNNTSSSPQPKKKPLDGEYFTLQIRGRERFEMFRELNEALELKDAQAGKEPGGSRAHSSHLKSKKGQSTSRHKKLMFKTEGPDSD
How it was run: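 HCT-116 cells with p53-responsive beta-lactamase reporter, 4000 cells/well, preincubated 5 h, then compound in DMSO (217-fold dilution) for 16 h at 37C. CCF4-AM substrate 2 h at room temperature; 460/530 nm emission ratio fitted upward versus DMSO.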

[3] = molecular target: Cellular tumor antigen p53 (Homo sapiens) (UniProt P04637); assay: TOX21_p53_BLA_p3_ratio: Tox21 HCT-116 p53 Agonism Beta-lactamase Assay, Ratio, Phase 3 (AID 2283596)
How it was run: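 HCT116 p53-bla cells (4000/well) given compound in DMSO (217-fold dilution) after 5 h, incubated 16 h at 37C. CCF4-AM substrate 2 h at room temperature; 460/530 nm emission ratio, gain fitted against DMSO.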

[4] = molecular target: Cellular tumor antigen p53 (Homo sapiens) (UniProt P04637); assay: TOX21_p53_BLA_p5_ratio: Tox21 HCT-116 p53 Agonism Beta-lactamase Assay, Ratio, Phase 5 (AID 2283599)
How it was run: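 Beta-lactamase reporter ratio (blue 460 nm over green 530 nm, 405 nm excitation) after 2 h CCF4-AM loading, in HCT-116 cells exposed 16 h at 37 C to compounds pinned at 217-fold dilution. Increases relative to DMSO baseline scored.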

[5] = TOX21_p53_BLA_p5_viability: Viability Assessment in the Tox21 HCT-116 p53 Agonism Beta-lactamase Assay, Phase 5 (AID 2283600)
How it was run: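 HCT-116 p53 beta-lactamase reporter cells, 4000/well, were exposed to compound (pin transfer, 217-fold dilution) for 16 hours at 37C. Cellular ATP was read by CellTiter-Glo luminescence after 30 min at room temperature.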

[6] = molecular target: Cellular tumor antigen p53 (Homo sapiens) (UniProt P04637); assay: TOX21_p53_BLA_p4_ratio: Tox21 HCT-116 p53 Agonism Beta-lactamase Assay, Ratio, Phase 4 (AID 2283601)
How it was run: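 Signal is the blue/green (460nm/530nm) ratio of cleaved versus uncleaved CCF4-AM substrate, read after 2 h substrate loading. Cells were HCT116 carrying the p53-responsive beta-lactamase reporter, dosed 16 h at 37C, 5% CO2; CellTiter-Glo measured in parallel.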

[7] = CCTE_Harrill_HTTr_Viability_MCF7: CCTE's 6-hour Cell Viability Assessment for the High-Throughput Transcriptomics (HTTr) Platform, in MCF-7 cells cultured in DMEM + 10% fetal bovine serum, Harrill Lab (AID 2284010; active = hit-call score of the fitted dose curve at least 0.9, where 1 is the maximum; inactive = score below 0.9)
How it was run: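 Cells were dosed with chemicals in an eight-point dilution series, imaged 6 hours later for propidium iodide uptake, and the endpoint was analyzed by bidirectional fitting against DMSO as negative control.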

[8] = CCTE_Harrill_HTTr_Apoptosis_MCF7: CCTE's 6-hour Apoptosis Assessment for the High-Throughput Transcriptomics (HTTr) Platform, in MCF-7 cells cultured in DMEM + 10% fetal bovine serum, Harrill Lab (AID 2284011; active = hit-call score of the fitted dose curve at least 0.9, where 1 is the maximum; inactive = score below 0.9)
How it was run: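 MCF-7 cells in DMEM + 10% FBS exposed 6 h to chemicals over an eight-point dilution series. Caspase-3/7 activation imaged by high-content CellEvent Green staining; fitted bidirectionally versus DMSO.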

PGR (gene 5241) [9] = molecular target: PGR (gene 5241) (UniProt P06401); assay: TOX21_PR_BLA_Followup_Antagonist_ratio: Tox21 HEK293 Progesterone Receptor (PR) Antagonism Beta-lactamase Follow-Up Assay, Ratio (AID 2283934)
Chain of PGR (gene 5241) (P06401 whole entry, looked up): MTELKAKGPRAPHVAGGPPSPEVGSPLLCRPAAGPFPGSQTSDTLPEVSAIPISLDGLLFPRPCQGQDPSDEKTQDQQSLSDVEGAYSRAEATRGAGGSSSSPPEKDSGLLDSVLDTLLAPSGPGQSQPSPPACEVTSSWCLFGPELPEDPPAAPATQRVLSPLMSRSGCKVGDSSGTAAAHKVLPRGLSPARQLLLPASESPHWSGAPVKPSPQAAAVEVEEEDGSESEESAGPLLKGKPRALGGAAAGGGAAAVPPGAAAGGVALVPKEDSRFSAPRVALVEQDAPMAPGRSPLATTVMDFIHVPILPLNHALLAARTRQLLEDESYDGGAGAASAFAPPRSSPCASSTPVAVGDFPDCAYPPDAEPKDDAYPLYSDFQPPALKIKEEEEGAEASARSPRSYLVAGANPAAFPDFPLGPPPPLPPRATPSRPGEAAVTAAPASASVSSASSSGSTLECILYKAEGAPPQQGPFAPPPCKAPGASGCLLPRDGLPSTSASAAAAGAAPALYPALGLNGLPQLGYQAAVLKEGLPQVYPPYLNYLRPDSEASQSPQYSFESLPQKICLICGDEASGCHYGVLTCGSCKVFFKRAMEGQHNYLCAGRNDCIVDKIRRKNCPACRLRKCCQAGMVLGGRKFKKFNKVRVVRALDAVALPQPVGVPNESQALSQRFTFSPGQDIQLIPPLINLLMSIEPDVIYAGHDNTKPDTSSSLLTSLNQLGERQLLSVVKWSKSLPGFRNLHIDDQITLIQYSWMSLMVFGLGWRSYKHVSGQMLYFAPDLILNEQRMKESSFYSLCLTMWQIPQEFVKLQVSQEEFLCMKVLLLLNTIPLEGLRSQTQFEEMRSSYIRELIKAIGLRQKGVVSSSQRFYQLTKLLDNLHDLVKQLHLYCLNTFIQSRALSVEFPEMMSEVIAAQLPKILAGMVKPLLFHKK
How it was run: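 HEK293T PR-UAS-bla, 2% CS-FBS; 6 hr plating, then cpd + R5020 (1 nM final), 16 hr 37C/5% CO2. B/G FRET substrate 2 h RT. Ratio ch2/ch1 vs DMSO; CellTiter-Glo viability multiplexed, autofluorescence checked.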

[10] = TOX21_PR_BLA_Followup_Agonist_viability: Viability Assessment in the Tox21 HEK293 Progesterone Receptor (PR) Agonism Beta-lactamase Follow-Up Assay (AID 2283935);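 also: signal loss means lower viability so actives are cytotoxic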
How it was run: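 HEK293T PR-UAS-bla, 3,000 cells/well, 2% CS-FBS; 6 hr pre-incubation; cpd in DMSO, 16 hr 37C; LiveBLAzer 2 hr RT, then CellTiter-Glo 30 min RT, luminescence. Decrease = lost viability.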

[11] = TOX21_PR_BLA_Followup_Antagonist_viability: Viability Assessment in the Tox21 HEK293 Progesterone Receptor (PR) Antagonism Beta-lactamase Follow-Up Assay (AID 2283936);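 also: hits lower the luminescence signal meaning cytotoxicity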
How it was run: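 PR-UAS-bla HEK293T cells (3,000/well, 2% charcoal-stripped FBS) given compound plus R5020 agonist, 16 h at 37C. CellTiter-Glo added after bla read, 30 min at room temperature; luminescence loss indicates cytotoxicity.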

PGR (gene 5241) [12] = molecular target: PGR (gene 5241) (UniProt P06401); assay: TOX21_PR_LUC_Followup_Antagonist: Tox21 HEK293 Progesterone Receptor (PR) Antagonism Luciferase Follow-Up Assay (AID 2283938);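 also: curve fitted upward as signal gain over DMSO baseline despite antagonist label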
How it was run: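 HEK293-PR-A-luc cells, 3,000/well, preincubated 5 h at 37C before compound addition in DMSO; 16 h compound exposure at 37C. ONE-Glo luciferase luminescence read after 30 min at room temperature, fitted relative to DMSO baseline.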

[13] = CCTE_Harrill_HTTr_CellCount_MCF7: CCTE's Cell Proliferation Assessment for the High-Throughput Transcriptomics (HTTr) Platform, Harrill Lab (AID 2284012);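 also: count of Hoechst-stained nuclei per well by high-content imaging in MCF-7 cells; intended direction is loss of nuclei count meaning fewer cells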
How it was run: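 Chemicals in eight-point dilution series are added to MCF-7 cells for six hours, nuclei are stained with Hoechst and imaged, and per-well nuclei counts are fitted in both directions relative to DMSO controls.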

[14] = molecular target: Estrogen receptor (Homo sapiens) (UniProt P03372); assay: CCTE_Deisenroth_AIME_96WELL_LUC_Active: CCTE's 96-well Estrogen Receptor Transactivation Assay with AIME metabolic competence (ERTA luciferase; metabolism positive), Deisenroth Lab (AID 2284023)
Chain of Estrogen receptor (Homo sapiens) (P03372 whole entry, looked up): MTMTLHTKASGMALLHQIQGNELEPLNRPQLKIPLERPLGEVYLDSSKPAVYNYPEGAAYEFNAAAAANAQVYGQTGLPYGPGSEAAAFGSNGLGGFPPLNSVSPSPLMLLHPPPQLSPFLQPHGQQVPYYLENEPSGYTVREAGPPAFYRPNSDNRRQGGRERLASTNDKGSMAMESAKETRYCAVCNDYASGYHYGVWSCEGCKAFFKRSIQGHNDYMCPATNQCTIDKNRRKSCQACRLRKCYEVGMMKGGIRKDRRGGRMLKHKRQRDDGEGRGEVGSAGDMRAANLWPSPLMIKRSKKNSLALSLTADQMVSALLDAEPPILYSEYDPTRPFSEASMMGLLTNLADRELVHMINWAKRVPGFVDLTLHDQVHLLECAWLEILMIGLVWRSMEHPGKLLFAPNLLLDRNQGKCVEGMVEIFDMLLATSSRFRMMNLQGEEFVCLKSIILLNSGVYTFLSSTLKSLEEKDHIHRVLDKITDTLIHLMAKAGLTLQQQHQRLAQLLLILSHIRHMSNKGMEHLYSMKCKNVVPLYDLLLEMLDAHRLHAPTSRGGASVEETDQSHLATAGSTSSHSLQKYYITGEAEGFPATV
How it was run: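 Chemicals pre-incubated 2 h with alginate-immobilized phenobarbital/beta-naphthoflavone-induced male Sprague Dawley rat liver S9, then medium transferred to VM7Luc4E2 cells for 24 h luciferase read-out. 10-point series 0.002 - 200 uM; fitted relative to 17beta-estradiol.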

[15] = molecular target: Estrogen receptor (Homo sapiens) (UniProt P03372); assay: CCTE_Deisenroth_AIME_96WELL_LUC_Inactive: CCTE's 96-well Estrogen Receptor Transactivation Assay without AIME metabolic competence (ERTA luciferase; metabolism negative), Deisenroth Lab (AID 2284025)
How it was run: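 VM7Luc4E2 breast cells, luciferase read 24 h after dosing with medium pre-incubated 2 h on alginate-water lids (metabolism negative). 10-point series 0.002–200 uM, single technical replicate, n≥4; fit relative to 17beta-estradiol.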

Measured: AC50

CCCCCCCCCCCCCCCCCCOCC(O)CO (configuration not stated)
inactive: [1] | [2] | [3] | [4] | [5] | [6]

Cc1cn[nH]c1
inactive: [1] | [2] | [3] | [4] | [5]

c1coc(Cn2cccc2)c1
inactive: [1] | [2] | [3] | [4] | [5] | [6]

CCCNC(C)C(=O)Nc1c(C)csc1C(=O)OC (configuration not stated)
inactive: [1] | [2] | [3] | [4] | [5]

CCCCCCCC
inactive: [1] | [2] | [3] | [4] | [5] | [6]

C/C=C/C=C/CO
inactive: [1] | [2] | [3] | [4] | [5] | [6]

Cc1cccc(Br)c1
inactive: [1] | [2] | [3] | [4]

NC(CSCC(=O)O)C(=O)O (configuration not stated)
inactive: [1] | [2] | [3] | [4] | [5]

C[C@@]12C(=O)OC(=O)[C@]1(C)C1CCC2O1
active: [2] 0.446 µM | [6] 2.91 µM
inactive: [1] | [3] | [4] | [5]

CCC1OCC(COc2ccc(Oc3ccccc3)cc2)O1 (configuration not stated)
inactive: [1] | [2] | [3] | [4] | [5] | [6]

CC1CCc2cc(F)cc3c(=O)c(C(=O)O)cn1c23 (configuration not stated)
inactive: [1] | [2] | [3] | [4] | [5] | [6]

CCCCCC=CCC1CC(=O)OC1=O (configuration not stated)
inactive: [1] | [2] | [3] | [4] | [5] | [6]

CO[C@H]1C[C@H](O[C@H]2[C@H](C)[C@@H](O[C@@H]3O[C@H](C)C[C@H](N(C)C)[C@H]3O)[C@@H](C)C[C@]3(CO3)C(=O)[C@H](C)[C@@H](O)[C@@H](C)[C@@H](C)OC(=O)[C@@H]2C)O[C@@H](C)[C@@H]1O
inactive: [1] | [2] | [3] | [4] | [5]

CCCCS
inactive: [1] | [2] | [3] | [4] | [5]

CC1=C(C(=O)O)N2C(=O)[C@@H](NC(=O)[C@H](N)c3ccc(O)cc3)[C@H]2SC1
inactive: [1] | [2] | [3] | [4] | [5] | [6]

Nc1cc(=O)[nH]c(N)n1
inactive: [1] | [2] | [3] | [4] | [5] | [6]

CC(C)Cn1cnc2c(N)nc3ccccc3c21
inactive: [1] | [2] | [3] | [4] | [5]

c1ccc(CN(CC2=NCCN2)c2ccccc2)cc1
inactive: [1] | [2] | [3] | [4] | [5] | [6]

CCC(=O)OC(=O)CC
inactive: [1] | [2] | [3] | [4] | [5] | [6]

CN(C)CCC=C1c2ccccc2CSc2ccccc21
active: [6] 16.6 µM
inactive: [1] | [2] | [3] | [4]

CC(=O)N[C@@H](CC(C)C)C(=O)O
inactive: [1] | [2] | [3] | [4] | [5] | [6]

C#CCN(C)CCCOc1ccc(Cl)cc1Cl
inactive: [1] | [2] | [3] | [4] | [5] | [6]

O=C(O)c1cccc(Cl)c1Cl
inactive: [1] | [2] | [3] | [4] | [5] | [6]

NC[C@@H]1O[C@H](O[C@H]2[C@@H](O)[C@H](O[C@@H]3[C@@H](O)[C@H](N)C[C@H](N)[C@H]3O[C@H]3O[C@H](CO)[C@@H](O)[C@H](O)[C@H]3N)O[C@@H]2CO)[C@H](N)[C@@H](O)[C@@H]1O
inactive: [1] | [2] | [3] | [4] | [6]

O=C(O)c1ccccc1C(=O)Nc1ccc(S(=O)(=O)Nc2nccs2)cc1
inactive: [1] | [2] | [3] | [4] | [6]

FC(F)(F)C(F)(F)C(F)(F)C(F)(F)C(F)(F)F
inactive: [1] | [2] | [3] | [4] | [6]

N=C(N=C(N)N)N1CCOCC1
inactive: [1] | [2] | [3] | [4] | [5] | [6]

CC(=O)N[C@@H]([C@@H](O)[C@H](O)[C@H](O)CO)[C@@H](O)CC(=O)C(=O)O
inactive: [1] | [2] | [3] | [4] | [6]

CC(=O)Oc1cccc(C)c1
inactive: [1] | [2] | [3] | [4] | [5] | [6]

O=C1OCCN1N=Cc1ccc([N+](=O)[O-])o1
inactive: [1] | [2] | [3] | [4] | [5] | [6] | [7] | [8]

CN(C)CCC(c1ccccc1)c1ccccn1 (configuration not stated)
inactive: [1] | [2] | [3] | [4] | [5] | [6]

OCCN1CCN(CCO)CC1
inactive: [1] | [2] | [3] | [4] | [5] | [6]

O=[N+]([O-])c1ccc2c(c1)Cc1ccccc1-2
active: PGR (gene 5241) [9] 25 µM | PGR (gene 5241) [12] 31 µM | [15] 26.8 µM
inactive: all other assays above

Oc1cc(O)c(Cl)cc1Cl
inactive: [1] | [3] | [4] | [6]
active: [2] 64.5 µM

C[C@@H]1CN(c2c(F)c(N)c3c(=O)c(C(=O)O)cn(C4CC4)c3c2F)C[C@H](C)N1
not listed: PGR (gene 5241) [9] | [10] | [11] | PGR (gene 5241) [12] | [14] | [15]
inactive: all other assays above

CC(C)c1ccccc1
inactive: [1] | [2] | [3] | [4] | [6]

CO/N=C(\C(=O)N[C@@H]1C(=O)N2C(C(=O)O)=CCS[C@H]12)c1csc(N)n1
inactive: [1] | [2] | [3] | [4] | [5] | [6]

C[S+](CC[C@H](N)C(=O)O)C[C@H]1O[C@@H](n2cnc3c(N)ncnc32)[C@H](O)[C@@H]1O (some centres not stated)
inactive: [1] | [2] | [3] | [4] | [5] | [6]
